The assay is described as follows: small molecules captured by biotinylated probe aFGF2 – biochemical, small-molecule microarray, fluorescence 635/667, stem cell growth factor project, primary screen (AID 1067).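 Note: measures binding of biotinylated aFGF2 protein to printed compounds on slides; z-score merges feature fluorescence and signal-to-noise across triplicate slides.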 As to conditions: higher = more signal.
In turn, `C=C(/C(=C/C[C@H](OC(C)=O)c1ccccc1OCCO)c1cc(C(=O)OC)ccc1OC)C(C)C` displayed a composite z-score of -0.0222.
`C[N+](C)(C)CCCC[C@@H]1NC(=O)[C@H]2C[C@@H](C(=O)NCCCCCCN)[C@@H](c3ccc(O)cc3)N2C1=O` displayed a composite z-score of 0.0797.
In the case of `COc1ccccc1CN1C(=O)c2ccccc2[C@](Cc2ccccc2I)(C(=O)NCC(F)(F)F)[C@@H]1c1ccc(CO)cc1` it was -0.0454; in that of `O=C(NCc1ccccc1)[C@@H]1c2ccccc2C(=O)N(Cc2ccccc2C(F)(F)F)[C@H]1c1ccc(CO)cc1`, -0.0451.
In turn, `COC(=O)[C@H](Cc1ccccc1)N1CC(/C=C/C2CC2)=C[C@H]1[C@H](O)Cc1ccccc1` returned a composite z-score of -0.104.
Turning to `CCOC(=O)C1=CC[C@@H](c2ccc(OCc3ccccc3)c(OC)c2)N(S(=O)(=O)c2ccc(C)cc2)[C@H]1c1ccc(SC)cc1`, the composite z-score is 0.162.
In turn, `COc1cccc(/C=C/C=O)c1` gave a composite z-score of 0.0726.
The result for `CC(=O)NCCCC[C@@H]1NC(=O)[C@H]2C[C@@H](C(=O)NCCCC[N+](C)(C)C)[C@@H](c3cccc(OCCO)c3)N2C1=O` reads -0.0319; that for `O=C1C2C=CC(C(O)c3ccccc3)N(Nc3ccccc3F)C2C(=O)N1c1ccccc1` (centres undefined), 0.0248; that for `CCOC(=O)C[C@H]1[C@H](OC(=O)c2ccccc2-c2ccccc2)[C@@H](NC(=O)c2ccc(-c3ccccc3)cc2)c2cc(OCCCO)ccc2N1C(=O)c1ccc2ccccc2n1`, -0.127.
The result for `CO[C@]12C=C(Br)[C@@H](C[C@@H]1c1cccc(C)c1)[C@@]1(CO1)C2=O` reads -0.0718; that for `[N-]=[N+]=Nc1ccccc1[C@@H]1OC(c2ccc(OCCCO)cc2)=N[C@]1(Cc1ccccc1)C(=O)NCC(O)CO` (some centres undefined), 0.148; that for `COc1ccc([Si](C)(C)[C@@H]2[C@@H](CCn3cc([C@H](O)c4ccccc4)nn3)O[C@]3(C(=O)N(Cc4ccc(N5CCC5=O)cc4)c4ccccc43)[C@H]2C)cc1`, -0.164.
As for `C=CCC(OC(C)=O)[C@@H]1[C@@H](N(Cc2ccc(-c3cccc(C(F)(F)F)c3)o2)C(=O)c2ccc(C)cc2)c2cc(OCCCO)ccc2N1C(=O)c1ccc2ccccc2c1` (some centres undefined), the composite z-score amounted to 0.0002.
In the case of `C=CCC(OC(C)=O)[C@@H]1[C@@H](N(Cc2cccc3ccccc23)C(=O)Cc2ccc(F)cc2)c2cc(OCCCO)ccc2N1C(=O)c1ccc2ccccc2n1` (some centres undefined) it was 0.0631; in that of `C[C@H]1NC(=O)[C@@]23C(=O)N[C@@H](Cc4ccccc4)C2[C@H](C)[C@@]2(C)O[C@H]2C3/C=C/C/C=C\CNC(=O)[C@H](Cc2ccccc2)NC1=O` (some centres undefined), -0.206.
The result for `CCCCCCCCCCC(O)C1C=CC2C(=O)N(C)C(=O)C2N1Nc1ccc([N+](=O)[O-])cc1[N+](=O)[O-]` (centres undefined) reads 0.0772.
Compound `NCCCCCCNC(=O)[C@@H]1C[C@@H]2C(=O)N[C@@H](CCCCN)C(=O)N2[C@@H]1c1cccc(OCCO)c1` yielded a composite z-score of 0.221.
The result for `N#Cc1ccc(C(O)C2C=CC3C(=O)N(c4ccccc4)C(=O)C3N2Nc2ccccc2)cc1` (centres undefined) reads 0.129; that for `CC1=C([C@H](O)CCc2ccccc2)[C@H](CO)[C@@H]2C(=O)N(C)C(=O)[C@@H]2C1`, 0.411; that for `CCOC(=O)C1=CC[C@@H](c2cccc(Cl)c2)N(S(=O)(=O)c2ccc(C)cc2)C1`, 0.067.
On to `COCCOC(=O)N1C(=O)[C@@]2(c3cc(C#Cc4ccc(OC)cc4)ccc31)[C@H](C(=O)Nc1nc3ccccc3s1)[C@H]1C(=O)O[C@H](c3ccccc3)[C@H](c3ccccc3)N1[C@@H]2c1ccc(O)cc1`, for which the composite z-score was found to be 0.0289.
As to `COc1ccc(C#Cc2ccc3c(c2)[C@]2(C(=O)N3)[C@H](c3ccc(O)cc3)N3[C@H](c4ccccc4)[C@H](c4ccccc4)OC(=O)[C@H]3[C@@H]2C(=O)O)cc1`, the composite z-score was -0.161.
Compound `CC(C)C[C@@H]1NC(=O)[C@@H]2C[C@H](C(=O)NCCCCCN)[C@H](c3ccc(O)cc3)N2C1=O` gave a composite z-score of -0.0909.
On to `CN1C(=O)C2C=CC(C(O)c3ccc(F)cc3)N(Nc3ccccc3)C2C1=O` (centres undefined), for which the composite z-score was -0.0222.
In the case of `CCC[C@@H]1C[C@@]1(CCC)[C@@H](NC(=O)OCc1ccccc1)c1ccc(-c2ccccc2)cc1` it was 0.0572; in that of `COc1ccc(NC(=O)O[C@H]2[C@H](OC(=O)Nc3ccccc3)[C@H](OC(=O)Nc3ccccc3)[C@@H](OC)O[C@@H]2CO)cc1`, 0.338; in that of `CC(C)[Si](C#C[Si](C(C)C)(C(C)C)C(C)C)(O[C@H](C)c1cn([C@H](CO)Cc2ccccc2)nn1)C(C)C`, -0.116.
`[N-]=[N+]=NCc1ccccc1[C@@H]1OC(c2ccc(OCCCO)cc2)=N[C@]1(CCS(=O)(=O)c1ccccc1)C(=O)NCC(O)CO` (some centres undefined) returned a composite z-score of 0.067.

For the origin of these results see PubChem BioAssay.
